In PubChem BioAssay:
Several values for one entry are separate records, joined by “and”; a condition that tells them apart may be missing. Equal entries are not always repeated. A structure can be active in one record and inactive in another. Activity calls are given as the source filed them. Cut-off read from the data, not from the text of the source: active = fold change permeability below about 0.7 or above about 1.3; inactive = in between.

Assay: compounds altering in vitro BBB leakiness – cell-based, FITC-avidin fluorescence, HTS, primary screen (AID 1963498); note: test concentration not given here
Conditions: brain endothelial barrier, actives lie on both sides
For `N[C@@H]1C[C@H]1c1ccccc1`, the fold change permeability was 0.9 (inactive). In the case of `C[N+]1(C)CCOC(O)(c2ccc(-c3ccc(C4(O)C[N+](C)(C)CCO4)cc3)cc2)C1` (centres undefined), the fold change permeability is reported as 1.1 (inactive). For `Cn1cnc(CCN)c1`, the fold change permeability was 0.9 (inactive). For `CCCCCN(C)CCC(O)(P(=O)(O)O)P(=O)(O)O`, the fold change permeability was 1.8 (active). With `CN1C[C@H](CNC(=O)OCc2ccccc2)C[C@@H]2c3cccc4c3c(cn4C)C[C@H]21` the fold change permeability was 1.4 (active). For `CC[C@@H]1C(=O)OC[C@@H]1Cc1cncn1C`, the fold change permeability was 1.3 (active) and 1.2 (inactive). With `COc1cc(C(O)CN)ccc1O` (centres undefined) the fold change permeability was 0.9 (inactive). With `C[N+](C)(C)CC#CCN1CCCC1=O` the fold change permeability was 1 (inactive). In the case of `Clc1ccc(CO/N=C(\Cn2ccnc2)c2ccc(Cl)cc2Cl)c(Cl)c1`, the fold change permeability is reported as 1.6 (active). In the case of `C[C@@H]1[C@@H]2Cc3ccc(O)cc3[C@@]1(C)CCN2CC1CC1`, the fold change permeability is reported as 1.3 (active). In the case of `C[C@@H](N)Cc1cnc[nH]1`, the fold change permeability is reported as 0.9 (inactive). For `COc1ccc(C(=O)N2CCCC2=O)cc1`, the fold change permeability was 1 (inactive). In the case of `CCCC[N+]1(C)C2CC(OC(=O)[C@H](CO)c3ccccc3)CC1C1OC12` (some centres undefined), the fold change permeability is reported as 0.8 (inactive). For `N[C@@]1(C(=O)O)CC[C@@H](C(=O)O)C1`, the fold change permeability was 1 (inactive). With `C=C(C)[C@H]1CN[C@H](C(=O)O)[C@H]1CC(=O)O` the fold change permeability was 1.8 (active). For `C=CCN1CC[C@]23c4c5ccc(O)c4O[C@H]2C(=O)CC[C@@]3(O)[C@H]1C5`, the fold change permeability was 1 (inactive). With `O=P1(N(CCCl)CCCl)NCCCO1` (centres undefined) the fold change permeability was 1 (inactive). With `CN1CCC(c2c[nH]c3ccc(O)cc23)CC1` the fold change permeability was 1 (inactive). In the case of `CCN(CC)c1ncnc2c1ncn2[C@@H]1O[C@H](COP(=O)(O)OP(=O)(O)C(Br)(Br)P(=O)(O)O)[C@@H](O)[C@H]1O`, the fold change permeability is reported as 1.1 (inactive).
